According to the supplement of paper PMC10121225:
Structures can show the parent of a compound that is named as a salt.

System: hN + hpA co-culture (H1 iNGN2 human neurons + human primary astrocytes)
Experiment: presynaptic density (SYNAPSIN1 puncta per MAP2 neurite area), Z-score vs DMSO controls; higher = more presynaptic puncta (synapse-promoting)
Settings: 3 µM; 72 h
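Further: immunostained co-cultures imaged by high-content microscopy, Z-score per plate against mean and SD of 0.1% DMSO wells, compounds added on differentiation day 18, analysed day 21.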

Row | SMILES | presynaptic density (Z-score)
1 | CC(C)C[C@H](NC(=O)[C@@H](NC(=O)c1cccc(-c2ccccc2)n1)[C@@H](C)O)B(O)O | -3.12
2 | O[C@@H](COc1cccc2ncccc12)CN1CCN(C2c3ccccc3[C@@H]3[C@H](c4ccccc42)C3(F)F)CC1 (stereo partly drawn) | -1.51
3 | CN(Cc1cnc2nc(N)nc(N)c2n1)c1ccc(C(=O)N[C@@H](CCC(=O)O)C(=O)O)cc1 [Methotrexate] | -0.494
4 | CC(=O)c1cc([N+](=O)[O-])c(Sc2ccc(F)cc2F)s1 | 0.25
5 | CC(C)NCC(O)COc1ccc(COCCOC(C)C)cc1 (racemic) | -0.749
6 | C=CCn1c(=O)c2cnc(Nc3ccc(N4CCN(C)CC4)cc3)nc2n1-c1cccc(C(C)(C)O)n1 | 1.16
7 | COc1cc2c(cc1OC)CN(CCc1ccc(NC(=O)c3cc(OC)c(OC)cc3NC(=O)c3cnc4ccccc4c3)cc1)CC2 [Tariquidar] | -0.47
8 | COc1cccc(C=NCCN=Cc2cccc(OC)c2[O-])c1[O-].[Cl-].[Mn+3] | -0.63
9 | Cc1cc(C(N)=O)ccc1-n1c(CCC(=O)O)ccc1-c1ccc(-n2ccnc2)cc1 | -0.771
10 | CN(C)CCOc1ccc(/C(=C(/CCCl)c2ccccc2)c2ccccc2)cc1 | -0.866
11 | COc1cc2ncnc(Nc3ccc(Cl)cc3F)c2cc1OC | -0.982
12 | CCN(CC)CCNC(=O)c1cc(Cl)c(N)cc1OC [MetoclopraMide HCl] | 0.023
13 | NC(=O)c1ncn([C@@H]2O[C@H](CO)[C@@H](O)[C@H]2O)c1N | 0.26
14 | CC[C@H](C)C(=O)O[C@H]1C[C@@H](C)C=C2C=C[C@H](C)[C@H](CC[C@@H]3C[C@@H](O)CC(=O)O3)[C@H]21 | 1.56
15 | C[C@]1(c2nc3c(C(N)=O)cccc3[nH]2)CCCN1 [Veliparib (ABT-888)] | 0.43
16 | C[C@H](CS)C(=O)N1CCC[C@H]1C(=O)O [Captopril] | -1.61
17 | N#CC[C@H](C1CCCC1)n1cc(-c2ncnc3[nH]ccc23)cn1 | 0.202
18 | COc1cc(N2CCC(N(C)C)CC2)ccc1Nc1ncc(Cl)c(Nc2ccccc2P(C)(C)=O)n1 | 0.449
19 | COc1c(O)cc2c(c1O)[C@@H]1O[C@H](CO)[C@@H](O)[C@H](O)[C@H]1OC2=O | 0.361

Row | SMILES | presynaptic density (Z-score)
20 | COc1ccc(C2CNC(=O)C2)cc1OC1CCCC1 (stereo not drawn) [Rolipram] | -0.353
21 | CC(C)(C#N)c1cc(Cn2cncn2)cc(C(C)(C)C#N)c1 | -0.628
22 | CN[C@H]1CC[C@@H](c2ccc(Cl)c(Cl)c2)c2ccccc21 | 1.13
23 | O=C1c2ccccc2-c2n[nH]c3cccc1c23 [Anthra[1-9-cd]pyrazol-6(2H)-one] | 0.183
24 | CCc1c2c(nc3ccc(O)cc13)-c1cc3c(c(=O)n1C2)COC(=O)[C@]3(O)CC | 0.761
25 | CC(C)(C)NC(=O)[C@H]1CC[C@H]2[C@@H]3CC[C@H]4NC(=O)C=C[C@]4(C)[C@H]3CC[C@]12C [Finasteride] | -0.206
26 | CC(C)n1c(/C=C/C(O)CC(O)CC(=O)O)c(-c2ccc(F)cc2)c2ccccc21 (stereo not drawn) [Fluvastatin Sodium] | 1.53
27 | O=C(NC[C@H]1CN(c2ccc(N3CCOCC3=O)cc2)C(=O)O1)c1ccc(Cl)s1 [Rivaroxaban] | -0.11
28 | Nc1nc(N)c2nc(-c3ccccc3)c(N)nc2n1 [Triamterene] | -0.407
29 | CC(C)(C)c1cc(/C=C(\C#N)C(N)=S)cc(C(C)(C)C)c1O [Tyrphostin AG 879] | -0.121
30 | CC(C=CC(=O)NO)=CC(C)C(=O)c1ccc(N(C)C)cc1 (stereo not drawn) [Trichostatin A (TSA)] | 11.2
31 | CC(CCc1ccccc1)NCC(O)c1ccc(O)c(C(N)=O)c1 (stereo not drawn) [Labetalol HCl] | -0.733
32 | O=C(Nc1ccccc1-c1cn2c(CN3CCNCC3)csc2n1)c1cnc2ccccc2n1 | -1.26
33 | CCCCCCCCc1ccc(CCC(N)(CO)CO)cc1 [Fingolimod (FTY720) HCl] | 0.342
34 | Cc1[nH]c(/C=C2\C(=O)Nc3ccc(S(=O)(=O)Cc4c(Cl)cccc4Cl)cc32)c(C)c1C(=O)N1CCC[C@@H]1CN1CCCC1 | -4.53
35 | CS(=O)(=O)c1ccc(-c2cnc(N)c(C(=O)Nc3ccccc3)n2)cc1 | -0.463
36 | O=C(O)Cc1cccc(OCCCN(Cc2cccc(C(F)(F)F)c2Cl)CC(c2ccccc2)c2ccccc2)c1 | -1.54
37 | O=C(NCc1ccccc1)c1csc(Nc2ccncn2)n1 [Thiazovivin] | 0.74
38 | O=C(NNc1ccccc1)c1ccncc1 | -0.884
